The results in this text go back to PubChem BioAssay AID463116 (University of Pittsburgh Molecular Library Screening Center, 2010).

Among all 1,000 compounds or so, about 710 (71%) were called active. Not shown: some 7% with an inconclusive outcome.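 Rule for the calls: active = inhibition of receptor movement into the nucleus at or above a set limit in both runs, with normal cell brightness and cell count; inconclusive = limit reached in only one run, brightness and count normal; inactive = the rest.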 The set was probably picked from earlier hits. These entries were drawn from the full list.

This test is described as follows: blockers of dexamethasone-driven GR-EGFP nuclear import – imaging, high-content imaging, GR-EGFP cells, confirmation (AID 463116).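 For inhibition: dexamethasone at 1 µM final in well for 30 min; nuclear minus cytoplasmic GR-EGFP mean intensity difference in channel 2.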 As to conditions: 3617.4 GR-EGFP nuclear translocation imaging, dexamethasone-induced, at 20 µM; inhibition: stronger effect = higher value; z-score: measured here: cell count per field.
For the compound `CCN1/C(=C/c2ccc3ccc(C)cc3[n+]2CC)Sc2ccccc21`, the inhibition was 99.7% (active) and the z-score was found to be 0.0317.
Taken in the same sequence, the figures for `CCC1=C/C(=C\c2ccc3c(c2)OCO3)C(=O)S1` were 30.5% (inactive) and 0.474.
Taken in the same sequence, the figures for `N#C/C(=C/c1ccc(N2CCCCC2)o1)C(=O)NCCc1c[nH]c2ccccc12` were 96.8% (active) and 0.0808.
Taken in the same sequence, the figures for `O=C(CCl)N(Cc1cccc([N+](=O)[O-])c1)c1cccc(Cl)c1` were 84.8% (active) and 0.159.
As to `O=C1/C(=C\c2cccnc2)CN(Cc2ccccc2)C/C1=C\c1cccnc1`, the inhibition is 81.1% (active) and the z-score is 0.0646.
Taken in the same sequence, the figures for `CC1(C)CCSC(/C=C/c2ccccc2)=N1` were 90.7% (active) and -0.988.
Take `Oc1c(C=Nc2cccc3nsnc23)ccc2ccccc12`: the inhibition is 23.9% (inactive) and the z-score came out at 0.36.
Taken in the same sequence, the figures for `Cn1c(=O)c([N+](=O)[O-])c(Oc2ccccc2)c2ccccc21` were 77.8% (active) and 0.222.
Taken in the same sequence, the figures for `COc1ccc(-c2cc(C(F)(F)F)nc(S(C)(=O)=O)n2)cc1OC` were 51.4% (active) and 0.253.
Taken in the same sequence, the figures for `Cc1cc(C)c2c3c(sc2n1)C(c1ccccc1)C(C#N)=C(N)O3` (stereo unspecified) were 23.6% (inactive) and 0.166.
For the compound `COc1ccc(-c2csc3nc(-c4ccccc4F)oc(=O)c23)cc1OC`, the inhibition was 76.8% (active) and the z-score is 0.201.
As for `Cc1[nH]c(=O)c(C(=O)/C=C/c2ccccc2)c2c1CCCC2`, the inhibition is 71.9% (active) and the z-score was 0.213.
Taken in the same sequence, the figures for `O=C1C=C(c2ccc(Cl)cc2)C(=O)N1Nc1ccccc1` were 81% (active) and 1.03.
In the case of `Cc1cccc(Oc2c([N+](=O)[O-])c(=O)n(C)c3ccccc23)c1`, the inhibition was 65.6% (active) and the z-score stood at 0.355.
Taken in the same sequence, the figures for `COC(=O)/C=C\C(=O)Nc1cccc([N+](=O)[O-])c1` were 77.7% (active) and -1.06.
Take `CC1CCN(C(=O)c2ccc(S(=O)(=O)Cc3cc(F)ccc3F)c([N+](=O)[O-])c2)CC1`: the inhibition is 37.2% (inactive) and the z-score stood at 0.248.
With `Nc1c(C(=O)c2cccs2)sc2nsc(SCCN3CCCCC3)c12`, the inhibition was 91.8% (active) and the z-score was 0.159.
Taken in the same sequence, the figures for `O=C(Nc1ccccc1)c1nnsc1S(=O)(=O)c1ccc(Cl)cc1` were 38.8% (inactive) and -5.42.
Consider `COc1ccc(NC(=O)/C(Cl)=C(/Cl)S(=O)Cc2ccc(C)cc2)cn1` (stereo unspecified), for which the inhibition was 76.8% (active) and the z-score was 0.179.
Taken in the same sequence, the figures for `Cc1cc(-c2n[nH]c(=S)n2/N=C/C(Br)=C/c2ccccc2)n[nH]1` were 80.8% (active) and 0.326.
In the case of `Cc1cc(C(=O)NCCc2ccc(Cl)cc2)n(-c2ccccc2)n1`, the inhibition was 16.2% (inactive) and the z-score was 0.17.
Taken in the same sequence, the figures for `O=S1(=O)CCC(NC(=S)SCc2ccccc2Br)C1` (stereo unspecified) were 67.1% (active) and -0.249.
In the case of `C=CS(=O)c1sc(Cl)c(N2CCOCC2)c1[N+](=O)[O-]` (stereo unspecified), the inhibition is 83.2% (active) and the z-score was determined as -0.577.
Taken in the same sequence, the figures for `Clc1cccc(-c2nc3nc4ccccc4nc3n2Cc2ccco2)c1` were 12.8% (inactive) and 0.105.
With `Cc1cccc2cc3c(N)c(C(=O)N4CCCc5ccccc54)sc3nc12`, the inhibition was 97.1% (active) and the z-score stood at -0.357.
Taken in the same sequence, the figures for `COc1ccc(C(CCN(Cc2ccc(OC)c(OC)c2)C(=O)CCl)c2ccccc2)cc1` (stereo unspecified) were 90.9% (active) and -0.513.
On to `O=[N+]([O-])c1cc(S(=O)(=O)CCCN2CCOCC2)ccc1F`, for which the inhibition is 80.5% (active) and the z-score stood at 0.409.
In the case of `O=C(CCl)Nc1cccc(CP(=O)(c2ccccc2)c2ccccc2)c1`, the inhibition is 63.6% (active) and the z-score was 0.239.
Regarding `C[C@@H]1C[C@@H]2O[C@H]2/C=C\C=C\C(=O)Cc2c(Cl)c(O)cc(O)c2C(=O)O1`, the inhibition was 90.1% (active) and the z-score stood at -0.431.
Taken in the same sequence, the figures for `O=C(/C=C/Sc1ncn[nH]1)c1ccc(Cl)cc1` were 69.1% (active) and 0.228.
Taken in the same sequence, the figures for `COc1cc2c(cc1O)C(SC)=NC(C)(C)C2` were 79.1% (active) and 0.013.
Taken in the same sequence, the figures for `Nc1ccccc1SC(C[N+](=O)[O-])c1ccccc1` (stereo unspecified) were 71.2% (active) and -0.448.
In the case of `CCOC(=O)C(=Cc1ccccc1OC)C(=O)OCC`, the inhibition was 82.2% (active) and the z-score was 0.778.
For the compound `Cc1cc(C)nc(S/C=C/C(=O)c2ccccc2)n1`, the inhibition is 68.4% (active) and the z-score is 1.05.
Taken in the same sequence, the figures for `CC(C)(C)C1C/C(=C/c2ccco2)C(=O)/C(=C/c2ccco2)C1` (stereo unspecified) were 184% (inactive) and 0.226.
Taken in the same sequence, the figures for `CCN(CC)c1ccc2oc(=O)c(C)nc2c1` were 82.6% (active) and 0.353.
On to `CC1=C/C(=N\OS(=O)(=O)c2ccccc2)C=CC1=O`, for which the inhibition was 85.1% (active) and the z-score was found to be 0.68.
Taken in the same sequence, the figures for `COc1ccc(C(=O)NCC(=O)N/N=C/c2ccc([N+](=O)[O-])o2)cc1OC` were 59.2% (active) and -0.0055.

For orientation: inhibition means the change of the read-out against control, counted positive when it falls.
